PubChem BioAssay

Test: small-molecule microarray binders of probe aWnt5a, primary screen, biochemical, biotinylated probe, 635/667 nm fluorescence (AID 1113);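 also: score merges 667 nm fluorescence intensity with signal-to-noise per printed feature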
Conditions: higher = more signal
Molecule `Cc1ccccc1C(O)C1C=CC2C(=O)N(c3ccccc3)C(=O)C2N1Nc1ccc(C(C)C)cc1` (configuration not stated) has a composite z-score of -0.0721. With `CCS[C@H]1[C@@H](C(=O)O)[C@H](c2ccc(C)cc2)N(S(=O)(=O)c2ccc(C)cc2)[C@@H]1CC` the composite z-score was -0.1. In the case of `COc1cc(NN2C(C(O)c3ccco3)C=CC3C(=O)N(c4ccccc4)C(=O)C32)cc(OC)c1OC` (configuration not stated), the composite z-score is reported as -0.213. `CNS(=O)(=O)c1ccc(C)cc1` gave a composite z-score of -0.169. Work on `O=C1N(Cc2ccccc2)c2ccccc2[C@@H]2OC(c3ccc(OCCCO)cc3)=N[C@]12CCS(=O)(=O)c1ccccc1` yielded a composite z-score of 0.0279. Molecule `COc1cc2c(cc1O)C(C1CC1)N(Cc1sc3ccccc3c1Cl)CC2` (configuration not stated) has a composite z-score of -0.0977. In the case of `Oc1ccc2cc[n+](Cc3sc4ccccc4c3Cl)cc2c1`, the composite z-score is reported as -0.124. With `CC(C)N1C(=O)C[C@@](C(=O)NCC(F)(F)F)(c2ccc([N+](=O)[O-])cc2)[C@H]1c1ccc(CO)cc1` the composite z-score was -0.178. `COCCCNC(=O)[C@@]1(C)c2ccccc2C(=O)N(C(C)C)[C@H]1c1ccc(CO)cc1` gave a composite z-score of -0.152. `COCCOC(=O)N1C(=O)[C@@]2(c3cc(C#CCC(C(=O)OC)C(=O)OC)ccc31)[C@H](c1ccccc1OCCO)N1[C@H](c3ccccc3)[C@H](c3ccccc3)OC(=O)[C@H]1[C@@H]2C(=O)N1CCN(c2ncccn2)CC1` gave a composite z-score of 0.102. Molecule `CCOC(=O)[C@H]1C/C=C/C[C@H](C(=O)OCC)C(=O)O[C@H]2[C@@H](OC)O[C@H](CO)[C@@H](OC(=O)c3c(OC)cccc3OC)[C@@H]2OC1=O` has a composite z-score of -0.126. For `C=C(COC)/C(=C/C[C@@H](OC(=O)c1ccncc1)c1ccc(CO)o1)c1cc(C(=O)OC)ccc1OC`, the composite z-score was 0.0077.
